We go through 40 compounds from PubChem BioAssay (NCATS).

Records with an inconclusive call do not appear. Activity calls are given as the source filed them. The call rests on the fitted dose curve; in most records, active means well fitted cell-killing curve with a large enough effect; inconclusive means small, poorly fitted or top-dose-only effect, or effect the other way; inactive means no such curve, though single readings can be large or run the other way.
Potency means the concentration at half of the fitted maximal effect.

The test is described as follows: Quantitative High-Throughput drug screen in 47 multiple myeloma cell lines against the NCATS MIPE library collection: KMS28BM_JCRB cell viability assay (AID 1919874). Further: nearly all actives have a fitted effect of over 35% in size. Particulars: CellTiter-Glo ATP, 48 h; series mostly up to 45.8 µM; viability, % of control: at the top concentration. The text has this: PI: Beverly A. Mock Ph.D.
Laboratory of Cancer Biology and Genetics,
Center for Cancer Research, National Cancer Institute,
National Institute of Health, Bethesda, Maryland
Drug resistance and disease progression are common in multiple myeloma (MM) patients, underscoring the need for new therapeutic combinations. […] We hypothesized that effective combinations would reduce MYC expression and enhance p16 activity. […] These preclinical data identify potentially useful drug combinations for evaluation in drug-resistant MM and reveal potential mechanisms of combined drug sensitivity.
Described herein is the primary MIPE qHTS used to cherrypick compounds. Validated compounds were then further tested for potential synergistic activiy.
[1] Peat TJ, Gaikwad SM, Dubois W, Gyabaah-Kessie N, Zhang S, Gorjifard S, Phyo Z, Andres M, Hughitt VK, Simpson RM, Miller MA, Girvin AT, Taylor A, Williams D, D'Antonio N, Zhang Y, Rajagopalan A, Flietner E, Wilson K, Zhang X, Shinn P, Klumpp-Thomas C, McKnight C, Itkin Z, Chen L, Kazandijian D, Zhang J, Michalowski AM, Simmons JK, Keats J, Thomas CJ, Mock BA. Drug combinations identified by high-throughput screening promote cell cycle transition and upregulate Smad pathways in myeloma. Cancer Lett. 2023 Aug 1;568:216284. doi: 10.1016/j.canlet.2023.216284. Epub 2023 Jun 24. PMID: 37356470; PMCID: PMC10408729.
SEQUENCE No. (e.g., 1, 2, 3, etc.); […] (e.g., Cells, Incubation, Reagent, etc.); VALUE and DESCRIPTION.
1; Cells; 5 uL; white, solid bottom 1536-well Greiner assay plate.
2; Compounds; 23 nL; Kalypsis pin tool (Wako USA) equipped with a 1536-well pin head to transfer to the assay plates.
3; Incubation; 48 hours; 37C incubation.
4; Reagent;5uL; CellTiter Glo (Promega).
5; Detector; 425V; Luminescence; Viewlux PerkinElmer.
NOTES (numbers refer to Sequence numbers above)
1. The cell-based screening methods employed in this study were like those previously published. Briefly, the corresponding myeloma cell lines were screened in 1,536-well plates with 500 cells, 5-uL per well for inhibition of cell viability (assessed by measuring ATP levels with CellTiterGlo).
2. NCATS MIPE 4.0 library of approved and investigational drugs were added using the Kalypsis pin tool. Wells treated with DMSO only for 100% viability and media only for 0% viability were used as controls.
3. The assay plates were covered and incubated for 48 hours in a 37C, 5% CO2 incubator with controlled humidity.
4. After 48 hours, CellTilter-GloTM luminescent substrate mix (Promega) reagent was added to the assay plate and plates we incubated for 5 min at room temperature.
5. Signal was measured as median relative luminescence units on a ViewLux (PerkinElmer) multiplate reader.
[1] Heske CM, Davis MI, Baumgart JT, Wilson K, Gormally MV, Chen L, Zhang X, Ceribelli M, Duveau DY, Guha R, Ferrer M, Arnaldez FI, Ji J, Tran HL, Zhang Y, Mendoza A, Helman LJ, Thomas CJ. Matrix Screen Identifies Synergistic Combination of PARP Inhibitors and Nicotinamide Phosphoribosyltransferase (NAMPT) Inhibitors in Ewing Sarcoma. Clin Cancer Res. 2017 Dec 1;23(23):7301-7311. doi: 10.1158/1078-0432.CCR-17-1121. Epub 2017 Sep 12. PMID: 28899971; PMCID: PMC6636827.
(In general: In ATP-based viability assays light output follows the ATP content of the culture.)
As to `CCCn1c(=O)c2[nH]c(-c3cnn(Cc4cccc(C(F)(F)F)c4)c3)nc2n(CC)c1=O`, the “viability, % of control” value was 114% (inactive).

`CCn1cc(-c2ccnc3[nH]c(-c4cccc(CN(C)C)c4)cc23)c(-c2ccc(NC(=O)N(C)C)cc2)n1`: the Potency was 6620 nM (active).

Consider `CN(C1CCc2c(c3ccccc3n2CC(=O)O)C1)S(=O)(=O)c1ccc(F)cc1` (stereo not given), for which the Potency is 296 nM (active).

Take `CC(=O)OCC(=O)[C@@]1(O)[C@H](C)C[C@H]2[C@@H]3C=C(C)C4=Cc5c(cnn5-c5ccccc5)C[C@]4(C)[C@@H]3[C@@H](O)C[C@@]21C`: the “viability, % of control” value was 82.7% (inactive).

On to `CC1=C(CO)C(=O)O[C@@H]([C@@H](C)[C@H]2CC[C@H]3[C@@H]4C[C@H]5O[C@]56[C@@H](O)C=CC(=O)[C@]6(C)[C@@H]4CC[C@]23C)C1`, for which the Potency is 132 nM (active).

On to `CC1(C)CCC(c2ccc(Cl)cc2)=C(CN2CCN(c3ccc(C(=O)NS(=O)(=O)c4ccc(N[C@H](CCN5CCOCC5)CSc5ccccc5)c(S(=O)(=O)C(F)(F)F)c4)cc3)CC2)C1`, for which the Potency was 332 nM (active).

Take `COC(=O)Nc1nc2ccc(C(=O)c3ccc(F)cc3)cc2[nH]1`: the Potency is 332 nM (active).

In the case of `CCCCCN(CCC12CC3CC(CC(C3)C1)C2)C(=O)NCCCc1ccncc1`, the Potency is 8330 nM (active).

`O=C(O)C1(Cc2cccc(Nc3nccs3)n2)CCC(Oc2cccc(Cl)c2F)CC1` (stereo not given): the Potency was 332 nM (active).

With `O=C(Nc1cc(C(F)(F)F)cc(C(F)(F)F)c1)c1cc(Cl)ccc1O`, the Potency was 833 nM (active).

Regarding `C=CC(=O)Nc1cccc(Oc2nc(Nc3ccc(N4CCN(C)CC4)cc3OC)ncc2Cl)c1`, the Potency is 20900 nM (active).

With `CC(C)c1cc(C(=O)N2Cc3ccc(CN4CCN(C)CC4)cc3C2)c(O)cc1O`, the Potency is 235 nM (active).

With `CC(C)(C)c1cc(NC(=O)Nc2ccc(-c3cn4c(n3)sc3cc(OCCN5CCOCC5)ccc34)cc2)no1`, the “viability, % of control” value was 121% (inactive).

Consider `NC(=O)c1cccc2cn(-c3ccc([C@@H]4CCCNC4)cc3)nc12`, for which the “viability, % of control” value is 101% (inactive).

For `COC(=O)C[C@](O)(CCCC(C)(C)O)C(=O)O[C@@H]1C(OC)=C[C@]23CCCN2CCc2cc4c(cc2[C@H]13)OCO4`, the Potency is 10500 nM (active).

For `COc1c(N2C[C@@H]3CCCN[C@H]3C2)c(F)cc2c(=O)c(C(=O)O)cn(C3CC3)c12`, the “viability, % of control” value was 111% (inactive).

Regarding `CCN1CCN(Cc2ccc(-c3cc4c(N[C@H](C)c5ccccc5)ncnc4[nH]3)cc2)CC1`, the Potency is 2960 nM (active).

Take `CN1CCC(CNc2ccc3ncc(-c4cccc(OC(F)(F)F)c4)n3n2)CC1`: the Potency is 8330 nM (active).

With `C=CC(=O)Nc1cccc(Oc2nc(Nc3ccc(N4CCN(C)CC4)cc3)ncc2Cl)c1`, the Potency was 14800 nM (active).

In the case of `CCS(=O)(=O)c1cccc(-c2cc(C(=O)NC3CCN(C)CC3)c(C)c3[nH]c4ncc(C)cc4c23)c1`, the Potency was 833 nM (active).

In the case of `O=C(O)CO.[NH2-].[NH2-].[Pt+2]`, the “viability, % of control” value was 96.9% (inactive).

On to `COc1cc2c(cc1-c1c(C)noc1C)ncc1[nH]c(=O)n([C@H](C)c3ccccn3)c12`, for which the Potency is 332 nM (active).

Consider `Cc1cnc(Nc2ccc(F)cc2Cl)nc1-c1c[nH]c(C(=O)N[C@H](CO)c2cccc(Cl)c2)c1`, for which the Potency is 20900 nM (active).

Turning to `Cn1cncc1[C@@](N)(c1ccc(Cl)cc1)c1ccc2c(c1)c(-c1cccc(Cl)c1)cc(=O)n2C`, the Potency is 20900 nM (active).

`CC=C1NC(=O)[C@H]2CSSCCC=C[C@H](CC(=O)N[C@H](C(C)C)C(=O)N2)OC(=O)[C@H](C(C)C)NC1=O`: the Potency is 16.6 nM (active).

In the case of `C1Cc2[nH]nc(-c3nn[nH]n3)c2C1`, the “viability, % of control” value was 117% (inactive).

Turning to `C#Cc1cccc(Nc2ncnc3cc(OC)c(OCCCCCCC(=O)NO)cc23)c1`, the Potency is 33.2 nM (active).

Take `CCC1=C[C@@H]2CN(C1)Cc1c([nH]c3ccccc13)[C@@](C(=O)OC)(c1cc3c(cc1OC)N(C)[C@@H]1[C@@](O)(C(=O)OC)[C@H](OC(C)=O)[C@]4(CC)C=CCN5CC[C@]31[C@@H]54)C2`: the Potency is 4.7 nM (active).

For `Nc1ccn([C@@H]2O[C@H](CO)[C@H](O)C2(F)F)c(=O)n1`, the Potency was 5260 nM (active).

For the compound `CNC(=O)c1ccc(-c2cnc3ncc(Cc4ccc5ncccc5c4)n3n2)cc1F`, the “viability, % of control” value was 109% (inactive).

As to `c1nc2nc(Nc3ccc(N4CCOCC4)cc3)nc(NC3CCCCC3)c2[nH]1`, the Potency was 4180 nM (active).

Take `CN[C@H]1CCc2cc(OC)c(OC)c(OC)c2-c2ccc(OC)c(=O)cc21`: the Potency is 3.3 nM (active).

Regarding `C=C1C(=CC=C2CCC[C@]3(C)[C@@H]([C@H](C)C=C[C@H](C)C(C)C)CC[C@@H]23)C[C@@H](O)C[C@@H]1O`, the Potency is 209 nM (active).

In the case of `CC(C)c1nn(-c2c(Cl)cccc2Cl)c2nc(Cc3ccc(OCCO)cc3)[nH]c(=O)c12`, the Potency was 209 nM (active).

In the case of `O=C(O)[C@H](Cc1c[nH]c2ccccc12)N1C(=O)c2ccccc2C1=O`, the “viability, % of control” value was 92.9% [at 92.2 µM] (inactive).

On to `Cc1coc2c1C(=O)C(=O)c1c-2ccc2c1CCCC2(C)C`, for which the “viability, % of control” value was 88.8% (inactive).

`Cc1c(CN2CCN(S(C)(=O)=O)CC2)sc2c(N3CCOCC3)nc(-c3cnc(N)nc3)nc12`: the Potency was 13.2 nM (active).

Consider `CC1(O)CC(c2nc(-c3ccc4ccc(-c5ccccc5)nc4c3)c3c(N)nccn23)C1` (stereo not given), for which the Potency is 148 nM (active).

Turning to `Nc1nc(Nc2ccc(S(N)(=O)=O)cc2)nn1C(=O)c1c(F)cccc1F`, the Potency was 6620 nM (active).

As for `CN(C)CC=CC(=O)Nc1cc2c(Nc3ccc(F)c(Cl)c3)ncnc2cc1O[C@H]1CCOC1`, the Potency was 11800 nM (active).
